Where “and” joins values, the source holds several entries; their conditions need not be identical. Identical values can stand only once. Values without a mark were called inactive. Inconclusive results are not listed. Calls of active or inactive are those of the source. Unless noted, the call rests on the fitted dose curve; in most records, active means well fitted curve in the direction sought with a large enough effect in the repeat runs; inconclusive means weak or mixed curves; inactive means no such curve, though single readings can be large; an effect the other way counts as inactive or inconclusive.

The nature of test [1]: qHTS assay for small molecule agonists of the p53 signaling pathway - cell viability (AID 651633; calls by dose curve; further: nearly all actives have a fitted effect of over 30% in size; further: potency means the concentration at half of the fitted maximal effect). An outline of the steps:
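p53RE-bla cells, seeded at 4,000 per well and rested 5 h at 37 C/5% CO2, received compounds in DMSO for 16 h at 37 C. CellTiter-Glo was then added, and luminescence was read after 30 min at room temperature to gauge cytotoxicity.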
(Quantitative high-throughput screening tests each substance at several concentrations.)

Test [2] is described as follows: qHTS assay for small molecules that induce genotoxicity in human embryonic kidney cells expressing luciferase-tagged ATAD5 - cell viability (AID 651634; calls by dose curve; further: nearly all actives have a fitted effect of over 25% in size; further: potency means the concentration at half of the fitted maximal effect). Put shortly:
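Cytotoxicity counter-readout: after 15.5 hr compound treatment at 37C, live-cell protease activity in ATAD5-luciferase HEK293T cells measured by CellTiter-Fluor fluorescence, 30 min development at 37C.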

A short description of test [3]: qHTS assay for small molecule disruptors of the mitochondrial membrane potential - cell viability (AID 720634; calls by dose curve; further: nearly all actives have a fitted effect of over 20% in size; further: potency means the concentration at half of the fitted maximal effect). Put shortly: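 Cytotoxicity was quantified from ATP content by CellTiter-Glo luminescence in the same wells as the MMP dye read-out. HepG2 (2,000 cells/well) were plated overnight and exposed to compounds for 1 hr at 37 C.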
The nature of test [4]: qHTS assay for small molecule disruptors of the mitochondrial membrane potential (AID 720635). Further: potency means the concentration at half of the fitted maximal effect. An outline of the steps: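 HepG2 cells (2,000/well) attached overnight at 37C, then took compound for 1 hr at 37C, 5% CO2. Mito-MPS dye was added for 30 min; fluorescence was read at 490/535 nm (monomers) and 540/590 nm (aggregates).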
The nature of test [5]: qHTS assay to test for compound auto fluorescence at 590 nm (red) in HepG2 cells (AID 720674). Put shortly: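 Rose Bengal sodium served as the red fluorophore standard. HepG2 monolayers (overnight attachment, MEM with 10% FBS) were exposed to test compounds for 1 hr at 37 C and read at Ex 540/Em 590 nm.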
Test [6] can be described thus: qHTS assay to test for compound auto fluorescence at 535 nm (green) in HepG2 cells (AID 720675).
Test [7] in a line: qHTS assay to test for compound auto fluorescence at 460 nm (blue) in HEK293 cells (AID 720678). Put shortly: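 After cell attachment (4-5 hr, 37C), compounds were pinned onto HEK293 monolayers in 10% dialyzed FBS medium. The blue channel (405/460 nm) was read following overnight culture. Equivalency was calculated against triamterene.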
Test [8] can be described thus: qHTS assay to test for compound auto fluorescence at 590 nm (red) in HEK293 cells (AID 720679). An outline of the steps: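 Plates of HEK293 cells (10% dialyzed FBS) are treated with 23 nL compound or DMSO vehicle after a 4-5 hr attachment period, incubated overnight at 37C, and read for red fluorescence at 540/590nm.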
Test [9] in a line: qHTS assay for small molecules that induce genotoxicity in human embryonic kidney cells expressing luciferase-tagged ATAD5 (AID 651632). Further: nearly all actives have a fitted effect of over 15% in size. An outline of the steps:
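A rise in luciferase signal from ATAD5-tagged HEK293T cells marks genetic stress. Cells were exposed to compounds for 16 hr at 37C, 5% CO2, then luciferase was quantified after a 30 min room-temperature incubation with Amplite.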
On the % scale 0 is the no-effect control and ±100 the full control effect.

As for `O=C(NN1CCCC1)NS(=O)(=O)c1ccc(Cl)cc1`, the Potency result in test [1], in [2], in test [3], in test [4] and in test [7] was “inactive” throughout. Further, the molecule was classed as inactive in test [5], in [6] and in [8].
Take `CN(C)CC/C=C1\c2ccccc2COc2ccccc21`: the Potency entry in test [1], in test [2], in test [3] and in [7] was “inactive” throughout. For the same molecule, the molecule was called inactive in test [5], in [6] and in test [8].
As for `O=S1(=O)N=C(O)c2ccccc21`, the Potency entry in test [2], in [3], in test [4] and in test [7] was “inactive” throughout. Besides, the molecule was called inactive in test [5], in test [6] and in [8].
Turning to `CC(O)C1CCCCC1` (stereo unspecified), the Potency entry in test [1], in test [2], in [3], in test [4] and in test [7] was “inactive” throughout. Besides, the molecule was classed as inactive in [5] and in test [6].
On to `CC1(C)CCC(C)(C)c2cc(NC(=O)c3ccc(C(=O)O)cc3)ccc21`, for which the Potency result in [9], in test [3] and in test [7] was “inactive” throughout. Moreover, the Potency in test [4] is 24.8 µM (active). In addition, the result in [5], in test [6] and in test [8] was inactive.
For `O=c1c2ccccc2nnn1CCl`, the Potency entry in test [1], in test [2], in test [3], in [4] and in test [7] was “inactive” in each case. Moreover, the molecule was classed as inactive in test [5] and in [8].
Turning to `Cc1cc(C)c(S(=O)(=O)O)cc1N=Nc1cc(S(=O)(=O)O)c2ccccc2c1O`, the Potency result in [1], in [3] and in test [7] was “inactive” throughout. Moreover, the Potency in [2] was 48.6 µM (active). Further, the molecule was called inactive in test [5], in test [6] and in [8].
Regarding `CC(Cc1cccc(C(F)(F)F)c1)NCCOC(=O)c1ccccc1` (stereo unspecified), the Potency entry in test [9], in test [3] and in [7] was “inactive” in each case. Besides, the result in test [5] and in [8] was inactive.
`C1CCC2OC2C1` (stereo unspecified): the Potency result in test [1], in test [2], in [3], in [4] and in test [7] was “inactive” in each case. The call in [5], in test [6] and in test [8] was inactive.
Regarding `Cc1occc1S`, the Potency entry in test [1], in test [2], in test [3], in test [4] and in [7] was “inactive” throughout. Moreover, the result in test [5], in test [6] and in test [8] was inactive.
`CN1CCC(=C2c3ccccc3C=Cc3ccccc32)CC1`: the Potency result in test [1], in test [2], in test [3] and in [7] was “inactive” in each case. Also, the result in [5], in test [6] and in [8] was inactive.
On to `O=c1[nH]cnc2ccccc12`, for which the Potency entry in test [1], in test [3], in test [4] and in [7] was “inactive” each time. Also, the molecule was called inactive in test [5], in [6] and in test [8].
For `NCCCN(CCO)CCO`, the Potency result in test [9], in test [2], in test [3] and in [7] was “inactive” in each case. For the same molecule, the result in [5] and in test [8] was inactive.
With `Cc1cc(O)ccc1N`, the Potency entry in test [9] and in test [2] was “inactive” in each case. The molecule was classed as inactive in test [5], in test [6] and in [8].
On to `Cn1c(NCCN(CCO)CCCc2ccc([N+](=O)[O-])cc2)cc(=O)n(C)c1=O`, for which the Potency entry in test [9], in [2] and in test [3] was “inactive” each time. Besides, the molecule was called inactive in test [5], in [6] and in test [8].
In the case of `OC(CCN1CCCCC1)(c1ccccc1)C1CCCCC1` (stereo unspecified), the Potency entry in test [2], in test [3] and in test [7] was “inactive” throughout. Moreover, the call in test [5], in test [6] and in test [8] was inactive.
Regarding `O=C(O)Cc1cc(I)c(Oc2ccc(O)c(I)c2)c(I)c1`, the Potency is 3.59 µM (active) and 43.3 µM (active) in test [1]; 68.6 µM (active) in [4]. In addition, the Potency result in [2], in test [3] and in test [7] was “inactive” each time. Besides, the molecule was called inactive in test [5], in test [6] and in test [8].
Turning to `NC(N)=NN=C(/C=C/c1ccc([N+](=O)[O-])o1)/C=C/c1ccc([N+](=O)[O-])o1`, the Potency in [1] was 2.37 µM (active); in [2], 10.6 µM (active); in test [3], 18.8 µM (active); in [4] it was 2.66 µM (active). For the same molecule, the result in test [5], in test [6] and in test [8] was inactive. In addition, the Potency entry in test [7] is “inactive”.
As to `CC(C)(C)c1cc(CCC(=O)OCC(COC(=O)CCc2cc(C(C)(C)C)c(O)c(C(C)(C)C)c2)(COC(=O)CCc2cc(C(C)(C)C)c(O)c(C(C)(C)C)c2)COC(=O)CCc2cc(C(C)(C)C)c(O)c(C(C)(C)C)c2)cc(C(C)(C)C)c1O`, the Potency entry in test [1], in test [2], in [3] and in test [7] was “inactive” in each case. Also, the outcome in [5], in test [6] and in [8] was inactive.
As for `O=C(O)Cn1c(C(=O)Nc2nc(-c3ccccc3Cl)cs2)cc2ccccc21`, the Potency entry in test [1], in test [2], in test [3] and in [7] was “inactive” each time. Also, the Potency in test [4] was 26.6 µM (active). In addition, the call in test [5], in test [6] and in [8] was inactive.
With `CC(=O)/C=C/C1C(C)=CCCC1(C)C` (stereo unspecified), the Potency entry in test [1], in test [2], in test [3] and in test [7] was “inactive” each time. In addition, the result in test [5] was inactive.
Take `CC(C)(C)c1cc(CO)cc(C(C)(C)C)c1O`: the Potency result in [1], in [2], in test [3] and in [7] was “inactive” in each case. The Potency in test [4] was 49.5 µM (active). Besides, the molecule was classed as inactive in [5], in test [6] and in test [8].
For the molecule `CC(=O)CC(=O)c1ccccc1`, the Potency entry in test [1], in test [2], in test [3], in test [4] and in test [7] was “inactive” each time. The result in test [5], in [6] and in test [8] was inactive.
In the case of `COCCCCCCCCOCCC[Si](C)(O[Si](C)(C)C)O[Si](C)(C)C`, the Potency result in [1] and in test [7] was “inactive” each time. For the same molecule, the Potency in test [4] is 4.86 µM (active). The result in [5] and in test [6] was inactive.
Turning to `N#CCCNCCC#N`, the Potency result in test [1], in test [2], in test [3], in test [4] and in [7] was “inactive” in each case. For the same molecule, the call in test [5], in test [6] and in test [8] was inactive.
Regarding `CCCCc1cc2ccccc2c(OCCN(C)C)n1`, the Potency result in test [1], in [2] and in test [3] was “inactive” each time. Also, the fluorescence, relative to Rose Bengal in [5] was 0.0286% [at 18.6 µM]. In test [6], the fluorescence, % of fluorescein control is 0.0129% [at 18.6 µM]. In addition, the fluorescence, % of triamterene in [7] was 0.0451% [at 18.6 µM].
As to `CC(=O)c1c(C)c([N+](=O)[O-])c(C(C)(C)C)c([N+](=O)[O-])c1C`, the Potency result in test [1], in [2] and in [7] was “inactive” throughout. Besides, the Potency in test [4] is 54.5 µM (active). Further, the outcome in [5] and in test [8] was inactive.
`CCCCCOC(=O)c1ccc(O)cc1`: the Potency entry in [1] is “inactive”. Moreover, the Potency in [4] is 6.94 µM (active). Further, the result in test [5] was inactive.
In the case of `O=CNc1ccccc1`, the Potency entry in test [1], in test [2], in [3], in test [4] and in test [7] was “inactive” in each case. For the same molecule, the result in [5], in [6] and in [8] was inactive.
Turning to `C=CC(=O)OCC(C)OCC(C)OCC(C)OC(=O)C=C` (stereo unspecified), in test [1], the Potency is 24.3 µM (active). Also, the Potency result in test [3] is “inactive”. Further, the result in test [5] and in test [8] was inactive.
`N#CCc1cccc(C(F)(F)F)c1`: the Potency result in [1], in test [2], in test [3], in test [4] and in test [7] was “inactive” each time. Further, the result in test [5], in test [6] and in [8] was inactive.
With `O=C(O)/C=C/c1cnc[nH]1`, the Potency result in [1], in test [2], in test [3], in [4] and in [7] was “inactive” in each case. Besides, the molecule was called inactive in test [5], in [6] and in test [8].
As to `CC(=O)c1ccc2c(c1)[C@H](NC(=O)c1ccc(F)cc1)[C@@H](O)C(C)(C)O2`, the Potency entry in test [1], in test [2], in [3] and in test [7] was “inactive” throughout. Further, the call in test [5] and in test [8] was inactive.
With `CC(C)c1ccccc1C(C)C`, the Potency entry in test [1], in test [2] and in test [3] was “inactive” throughout. Also, the result in test [5], in test [6] and in test [8] was inactive.
Take `Cc1nc2ccccc2n1Cc1ccc(Cl)cc1`: the Potency result in test [9], in test [2] and in [7] was “inactive” throughout. Besides, the molecule was called inactive in test [5], in test [6] and in test [8].
Take `CCCCCOC(=O)COc1cc(N2C(=O)C3=C(CCCC3)C2=O)c(F)cc1Cl`: the Potency result in test [2], in test [3] and in [7] was “inactive” throughout. For the same molecule, the molecule was called inactive in [5], in test [6] and in test [8].
In the case of `O=C(Nc1ccccc1)OCC(CN1CCCCC1)OC(=O)Nc1ccccc1` (stereo unspecified), the Potency result in test [9] and in test [2] was “inactive” each time. In test [5], the fluorescence, relative to Rose Bengal is -0.654% [at 18.6 µM]. In addition, the fluorescence, % of fluorescein control in test [6] was 0.0386% [at 18.6 µM]. Besides, the fluorescence, % of fluorescent control in test [8] is 0.0612% [at 18.6 µM].
As to `CCN(CC)CCNC(C(=O)OCCC(C)C)c1ccccc1` (stereo unspecified), the Potency result in test [2], in test [3] and in [7] was “inactive” throughout. For the same molecule, the molecule was classed as inactive in [5], in test [6] and in [8].

For the origin of these results see PubChem BioAssay (Tox21).
